Measurements as given in PubChem BioAssay (NCATS).
Inconclusive results are not listed. The source made the active and inactive calls. Unless noted, calls come from the whole dose curve.

Key:
[1] = qHTS for Inhibitors of the Functional Ribonucleoprotein Complex (vRNP) of Lassa (LASV) Arenavirus: LASV Primary Screen - GLuc reporter signal (AID 1347082; calls by dose curve; tested in HEK293 reporter line; note: series mostly up to about 57 µM; nearly all actives have a fitted effect of over 60% in size)
[2] = qHTS for Inhibitors of the Functional Ribonucleoprotein Complex (vRNP) of Lassa (LASV) Arenavirus: Viability assay - alamar blue signal for LASV Primary Screen (AID 1347083; calls by dose curve; tested in HEK293 reporter line; note: series mostly up to about 57 µM; nearly all actives have a fitted effect of over 80% in size)
[3] = qHTS for Inhibitors of the Functional Ribonucleoprotein Complex (vRNP) of Lymphocytic Choriomeningitis Arenaviruses (LCMV): Viability assay - alamar blue signal for LCMV Primary Screen (AID 1347085; calls by dose curve; tested in HEK293 reporter line; note: series mostly up to about 57 µM; nearly all actives have a fitted effect of over 80% in size)
[4] = biological target: Nucleoprotein (Lymphocytic choriomeningitis virus (strain Armstrong)) (UniProt P09992); experiment: qHTS for Inhibitors of the Functional Ribonucleoprotein Complex (vRNP) of Lymphocytic Choriomeningitis Arenaviruses (LCMV): LCMV Primary Screen - GLuc reporter signal (AID 1347086); note: series mostly up to about 57 µM; nearly all actives have a fitted effect of over 70% in size
[5] = qHTS of pediatric cancer cell lines to identify multiple opportunities for drug repurposing: Primary screen for SJ-GBM2 cells (AID 1347091; active = well fitted curve in the direction sought with a large enough effect; an effect the other way counts as inactive or inconclusive)
Outline: (§1)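 Cell viability, CellTiter-Glo luminescence; 500-1,000 cells/well, 8- or 11-point titration, 48 h compound exposure at 37 degrees C, 5% CO2. Controls: DMSO neutral, bortezomib 2.3 µM final as positive.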

[6] = qHTS of pediatric cancer cell lines to identify multiple opportunities for drug repurposing: Primary screen for BT-37 cells (AID 1347094; active = well fitted curve in the direction sought with a large enough effect; an effect the other way counts as inactive or inconclusive; note: series mostly up to about 57 µM)
Outline: (§2)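 Following a 5-hour attachment period, cells at 500-1,000/well received compounds and were cultured for 48 hours. CellTiter-Glo was added and luminescence read to estimate viable, metabolically active cells.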

[7] = qHTS of pediatric cancer cell lines to identify multiple opportunities for drug repurposing: Primary screen for NB-EBc1 cells (AID 1347095; active = well fitted curve in the direction sought with a large enough effect; an effect the other way counts as inactive or inconclusive)
Outline: as §2

[8] = qHTS of pediatric cancer cell lines to identify multiple opportunities for drug repurposing: Primary screen for TC32 cells (AID 1347089; active = well fitted curve in the direction sought with a large enough effect; an effect the other way counts as inactive or inconclusive; note: nearly all actives have a fitted effect of over 60% in size)
Outline: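 In the primary qHTS, MIPE compounds were tested at 11 concentrations (0.78 nM to 46 µM) and NPC compounds at 8 (0.59 nM to 46 µM) on TC32 cells for 48 h. CellTiter-Glo luminescence gave viability.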

[9] = qHTS of pediatric cancer cell lines to identify multiple opportunities for drug repurposing: Primary screen for DAOY cells (AID 1347090; active = well fitted curve in the direction sought with a large enough effect; an effect the other way counts as inactive or inconclusive; note: series mostly up to about 46 µM; nearly all actives have a fitted effect of over 55% in size)
Outline: as §1

[10] = qHTS of pediatric cancer cell lines to identify multiple opportunities for drug repurposing: Primary screen for A673 cells (AID 1347092; active = well fitted curve in the direction sought with a large enough effect; an effect the other way counts as inactive or inconclusive; note: nearly all actives have a fitted effect of over 45% in size)
Outline: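 48 h compound exposure, A673, 500-1,000 cells/well, 37 degrees C/5% CO2. MIPE: 11-point, 0.78 nM-46 µM; NPC: 8-point, 0.59 nM-46 µM (final). Readout CellTiter-Glo luminescence after 15 min RT.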

[11] = qHTS of pediatric cancer cell lines to identify multiple opportunities for drug repurposing: Primary screen for SK-N-MC cells (AID 1347093; active = well fitted curve in the direction sought with a large enough effect; an effect the other way counts as inactive or inconclusive; note: series mostly up to about 46 µM)
Outline: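 Metabolically active cells were quantified by ATP-dependent luminescence (CellTiter-Glo, 15 min at room temperature) following 48 h treatment. Cells had been plated at 500-1,000 per well and settled for 5 h beforehand.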

[12] = qHTS of pediatric cancer cell lines to identify multiple opportunities for drug repurposing: Primary screen for U-2 OS cells (AID 1347096; active = well fitted curve in the direction sought with a large enough effect; an effect the other way counts as inactive or inconclusive; note: nearly all actives have a fitted effect of over 50% in size)
Outline: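 Cells (500-1,000/well) rested 5 h, then received compounds for 48 h; metabolically active cells were measured by CellTiter-Glo luminescence. Final concentrations spanned up to 46 µM (MIPE, 11-point) or 0.59 nM-46 µM (NPC, 8-point) in primary screens, 11-point in follow-ups.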

Measured: Potency

Nucleoprotein (Lymphocytic choriomeningitis virus (strain Armstrong)), sequence (P09992 whole entry, looked up): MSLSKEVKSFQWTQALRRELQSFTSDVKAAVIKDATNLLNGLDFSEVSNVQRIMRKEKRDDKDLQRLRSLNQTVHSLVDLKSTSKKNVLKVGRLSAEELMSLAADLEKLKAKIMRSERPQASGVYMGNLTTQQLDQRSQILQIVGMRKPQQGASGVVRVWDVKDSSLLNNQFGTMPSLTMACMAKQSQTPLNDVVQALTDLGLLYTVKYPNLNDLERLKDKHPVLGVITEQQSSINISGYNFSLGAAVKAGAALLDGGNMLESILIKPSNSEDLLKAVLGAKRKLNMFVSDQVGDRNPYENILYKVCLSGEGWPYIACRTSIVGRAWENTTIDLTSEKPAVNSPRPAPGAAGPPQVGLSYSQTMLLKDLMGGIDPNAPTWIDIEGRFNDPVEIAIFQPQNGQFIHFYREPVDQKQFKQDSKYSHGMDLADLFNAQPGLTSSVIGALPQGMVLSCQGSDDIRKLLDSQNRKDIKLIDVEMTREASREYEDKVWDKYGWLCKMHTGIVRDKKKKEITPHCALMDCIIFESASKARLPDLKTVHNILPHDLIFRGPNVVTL

Cc1ncc(COP(=O)(O)O)c(C=O)c1O
inactive: [1] | [2] | [3] | [4]

O=c1[nH]c(=O)c2ccccc2o1
inactive: [1] | [2] | [3] | [4]

Fc1ccc(C(c2ccc(F)cc2)N2CCNCC2)cc1
inactive: [1] | [2] | [3] | [4]

C[C@@H]1C[C@H]2[C@@H]3CCC4=CC(=O)C=C[C@]4(C)[C@@]3(F)[C@@H](O)C[C@]2(C)[C@H]1C(=O)CO
inactive: [1] | [2] | [3] | [4]

Cc1cccc(Nc2cc(Cl)nc(SCC(=O)O)n2)c1C
inactive: [1] | [2] | [3] | [4]

CCCCCCCCCCCCCCCCCCOCC(O)CO (configuration not stated)
inactive: [1] | [2] | [3] | [4]

C/C=C(/C(=C/C)c1ccc(OC(C)=O)cc1)c1ccc(OC(C)=O)cc1
inactive: [1] | [2] | [3] | [4]

COCCc1ccc(OCC(O)CNC(C)C)cc1 (configuration not stated)
inactive: [1] | [2] | [3] | [4]

OC(CN1CCC(Cc2ccc(F)cc2)CC1)c1ccc(Cl)cc1 (configuration not stated)
inactive: [1] | [2] | [3] | [4]

CC(C)(C)c1ccc(C(=O)CCCCl)cc1
inactive: [1] | [2] | [3] | [4]

Cc1ccc2c(Cl)cc(Cl)c(O)c2n1
inactive: [1] | [2] | [3] | [4]

C[C@H]1C[C@H]2[C@@H]3CCC4=CC(=O)C=C[C@]4(C)[C@@]3(Cl)[C@@H](O)C[C@]2(C)[C@@]1(O)C(=O)CO
inactive: [1] | [2] | [3] | [4]

COc1cccc(CCc2ccccc2OCC(CN(C)C)OC(=O)CCC(=O)O)c1 (configuration not stated)
inactive: [1] | [2] | [3] | [4]

OC1C(O)C(O)C(O)C(O)C1O (configuration not stated)
inactive: [1] | [2] | [3] | [4]

CN(C(=O)CN(CCO)CC(=O)N(C)C(C)(C)Cc1ccccc1)C(C)(C)Cc1ccccc1
inactive: [1] | [2] | [3] | [4]

CCOc1ccccc1C(N)=O
inactive: [1] | [2] | [3] | [4]

CC(C(=O)O)c1ccc(CC2CCCC2=O)cc1 (configuration not stated)
inactive: [1] | [2] | [3] | [4]

Cc1ccc(O)cc1
inactive: [1] | [2] | [3] | [4]

O=C(OCC(O)CO)c1ccccc1Nc1ccnc2c(C(F)(F)F)cccc12 (configuration not stated)
inactive: [1] | [2] | [3] | [4]

C[C@@H](O)[C@H]1C(=O)N2C(C(=O)O)=C([C@H]3CCCO3)S[C@H]12
inactive: [1] | [2] | [3] | [4]

COCC(=O)O[C@]1(CCN(C)CCCc2nc3ccccc3[nH]2)CCc2cc(F)ccc2[C@@H]1C(C)C
inactive: [1] | [2] | [3] | [4]

OC[C@@H](O)[C@@H](O)[C@H](O)[C@H](O)CO
inactive: [1] | [2] | [3] | [4]

CCOC(=O)CN1CCCC1=O
inactive: [1] | [2] | [3] | [4]

CN1CCCN=C1/C=C/c1cccs1
inactive: [1] | [2] | [3] | [4]

CCCCC1C(=O)N(c2ccccc2)N(c2ccccc2)C1=O
inactive: [1] | [2] | [3] | [4]

CCCOc1ccc(C(=O)OCCN(CC)CC)cc1N
inactive: [1] | [2] | [3] | [4]

CC(C)NCC(O)c1ccc2ccccc2c1 (configuration not stated)
inactive: [1] | [2] | [3] | [4]

CC(=O)OCC(=O)NCCCOc1cccc(CN2CCCCC2)c1
inactive: [1] | [2] | [3] | [4]

OCCN1CCN(CCCN2c3ccccc3C=Cc3ccccc32)CC1
inactive: [1] | [2] | [3] | [4]

CCN(CC)CCCN(c1ccccc1)C1Cc2ccccc2C1
inactive: [1] | [2] | [3] | [4]

CN(C)CCc1c[nH]c2ccc(O)cc12
inactive: [1] | [2] | [3] | [4] | [5] | [6] | [7]

CCOC(=O)NC(C)(C)Cc1ccc(Cl)cc1
inactive: [1] | [2] | [3] | [4] | [8] | [9] | [5] | [10] | [11] | [6] | [7] | [12]

O=C(CBr)Nc1ccc(Cl)cc1C(=O)c1ccccc1F
inactive: [1] | [2] | [3] | [4] | [8] | [9] | [5] | [10] | [11] | [6] | [7] | [12]

C=CCN1CC[C@]23CCCC[C@H]2[C@H]1Cc1ccc(O)cc13
inactive: [1] | [2] | [3] | [4] | [8] | [9] | [5] | [10] | [11] | [6] | [7]
